From PMC10954555

These substances were tested against Protein lin-37 homolog (UniProt Q96GY3) (assay: cross-linking mass spectrometry; other).
Protein lin-37 homolog, sequence (Q96GY3 whole entry): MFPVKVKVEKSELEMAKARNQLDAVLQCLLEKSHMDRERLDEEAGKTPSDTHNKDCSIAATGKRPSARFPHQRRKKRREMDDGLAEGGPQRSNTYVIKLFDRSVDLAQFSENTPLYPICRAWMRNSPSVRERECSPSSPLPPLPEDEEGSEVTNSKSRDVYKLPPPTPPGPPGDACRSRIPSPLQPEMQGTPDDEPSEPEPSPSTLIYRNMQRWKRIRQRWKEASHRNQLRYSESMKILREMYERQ
With Protein lin-54 homolog, Q6MZP7 the “listed as a hit” value was “yes”. In the case of Protein lin-9 homolog, Q5TKA1, the “listed as a hit” value is reported as “yes”. Protein lin-52 homolog, Q52LA3 was tested, and the “listed as a hit” value was “yes”.

What follows are substances tested against Transcriptional repressor p66-beta (UniProt Q8WXI9) (assay: other; cross-linking mass spectrometry; other).
Transcriptional repressor p66-beta, sequence (Q8WXI9 whole entry): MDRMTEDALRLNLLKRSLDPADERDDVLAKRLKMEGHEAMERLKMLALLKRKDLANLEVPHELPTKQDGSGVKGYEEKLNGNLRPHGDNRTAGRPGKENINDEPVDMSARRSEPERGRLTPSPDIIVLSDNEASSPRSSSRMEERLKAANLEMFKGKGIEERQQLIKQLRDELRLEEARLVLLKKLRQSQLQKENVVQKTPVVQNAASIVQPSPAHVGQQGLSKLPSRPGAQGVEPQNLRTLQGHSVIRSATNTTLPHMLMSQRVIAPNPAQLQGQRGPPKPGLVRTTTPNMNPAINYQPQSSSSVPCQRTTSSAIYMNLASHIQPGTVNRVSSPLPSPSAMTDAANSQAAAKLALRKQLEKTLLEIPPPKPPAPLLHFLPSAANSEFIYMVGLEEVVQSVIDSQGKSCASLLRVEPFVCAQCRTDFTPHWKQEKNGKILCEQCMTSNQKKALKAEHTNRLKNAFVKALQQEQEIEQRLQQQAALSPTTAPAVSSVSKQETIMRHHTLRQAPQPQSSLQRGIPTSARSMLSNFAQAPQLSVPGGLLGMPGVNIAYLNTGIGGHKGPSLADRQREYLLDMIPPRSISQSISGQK
In the case of “ATP-dependent chromatin remodeler CHD4, Q14839”, the “listed as a hit” value is reported as “yes”. For “Metastasis-associated protein MTA2, O94776”, the “listed as a hit” value was “yes”. For “Transcriptional repressor p66-alpha, Q86YP4”, the “listed as a hit” value was “yes”.
